From PubChem BioAssay (NCATS)
Inconclusive results are not listed. Entries that show only a call come without a potency. Calls of active or inactive are those of the source. The call rests on the fitted dose curve; in most records, active means well fitted inhibition curve with a large enough effect; inconclusive means small, poorly fitted or top-dose-only effect; inactive means no such curve, though single readings can be large or run the other way.

target: Rap guanine nucleotide exchange factor 4 (Homo sapiens) (UniProt Q8WZA2); test: Confirmatory qHTS for antagonist of cAMP-regulated guanine nucleotide exchange factor 4 (EPAC2) (AID 1645885); conditions: EPAC2 Rap1B-BODIPY-GDP exchange fluorescence, biochemical; series mostly up to 12.7 µM; further: nearly all actives have a fitted effect of over 25% in size; further: potency means the concentration at half of the fitted maximal effect
Sequence (Q8WZA2 whole entry, looked up): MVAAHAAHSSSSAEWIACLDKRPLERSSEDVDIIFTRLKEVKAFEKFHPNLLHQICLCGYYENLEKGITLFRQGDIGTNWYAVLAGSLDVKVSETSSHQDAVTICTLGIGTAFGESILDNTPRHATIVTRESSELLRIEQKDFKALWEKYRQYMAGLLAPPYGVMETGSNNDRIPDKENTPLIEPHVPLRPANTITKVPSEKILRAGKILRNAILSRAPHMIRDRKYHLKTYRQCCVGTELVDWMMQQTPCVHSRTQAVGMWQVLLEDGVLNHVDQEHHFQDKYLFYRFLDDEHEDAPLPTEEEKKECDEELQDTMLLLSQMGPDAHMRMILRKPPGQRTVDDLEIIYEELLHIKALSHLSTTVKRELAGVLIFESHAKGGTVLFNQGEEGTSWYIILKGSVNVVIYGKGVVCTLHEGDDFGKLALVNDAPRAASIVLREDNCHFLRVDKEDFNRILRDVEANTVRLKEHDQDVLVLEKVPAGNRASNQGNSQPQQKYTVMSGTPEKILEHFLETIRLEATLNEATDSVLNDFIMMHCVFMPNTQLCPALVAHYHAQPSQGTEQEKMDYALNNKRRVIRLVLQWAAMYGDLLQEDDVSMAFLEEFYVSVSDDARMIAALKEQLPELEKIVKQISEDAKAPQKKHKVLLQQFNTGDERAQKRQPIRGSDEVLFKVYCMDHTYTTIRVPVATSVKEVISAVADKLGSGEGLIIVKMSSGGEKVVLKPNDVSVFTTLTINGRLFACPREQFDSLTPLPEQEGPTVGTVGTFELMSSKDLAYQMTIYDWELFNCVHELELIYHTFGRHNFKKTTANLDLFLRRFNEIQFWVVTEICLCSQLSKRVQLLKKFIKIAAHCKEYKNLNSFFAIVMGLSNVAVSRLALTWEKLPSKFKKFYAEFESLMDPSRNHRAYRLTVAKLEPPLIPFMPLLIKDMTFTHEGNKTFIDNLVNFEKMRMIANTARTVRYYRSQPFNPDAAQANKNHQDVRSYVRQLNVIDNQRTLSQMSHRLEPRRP

SMILES	outcome	Potency
O=C1CSC2(C(=O)N(Cc3ccccc3F)c3ccccc32)N1c1ccc(F)cc1 (stereo not given)	inactive [at 12.7 µM]	
CN(CCC#N)C(=O)COC(=O)c1c2c(nc3ccccc13)/C(=C/c1ccco1)CC2		inactive
COc1cc(C=NNc2ccc(S(=O)(=O)Nc3ccccc3C(=O)O)cc2[N+](=O)[O-])ccc1O		inactive
COc1cccc2sc(N3CCN(c4nc5ccccc5s4)CC3)nc12		inactive
O=C1C(Cl)=C(NC(=O)c2ccccc2)C(=O)C(Cl)=C1NC(=O)c1ccccc1		inactive
CCOCCCn1c(SCC(=O)Nc2cccc(OC)c2)nc2ccccc2c1=O		inactive
C#CCOCCOCCOCCNc1nc(N2CCN(C(=O)[C@H](Cc3cc4ccccc4[nH]3)n3cc([C@@H](N)Cc4ccc(O)cc4)nn3)CC2)nc(N2CCN(C(=O)[C@H](Cc3cc4ccccc4[nH]3)n3cc([C@@H](N)CC(C)C)nn3)CC2)n1		inactive
CN(C)S(=O)(=O)c1cccc(-c2nn(-c3ccccc3)cc2/C=C2\SC(=S)NC2=O)c1		42.6 µM (active)
Cc1cc(NS(=O)(=O)c2ccc(NC(=O)Cc3ccc(Cl)c(Cl)c3)cc2)no1		inactive
CCCCCCOC(=O)C(C#N)c1nc2ccccc2nc1N1CCOCC1 (stereo not given)		75.7 µM (active)
CC(=O)N1N=C(N)SC1c1ccc(Cl)c(Cl)c1 (stereo not given)		inactive
O=C(OCC(=O)N1CCCC1=O)c1cc(Cl)ccc1O		inactive
CCOC(=O)c1sc(N2C(=O)C(O)=C(C(=O)c3ccco3)C2c2cccc([N+](=O)[O-])c2)nc1C (stereo not given)		inactive
O=C1NN(c2cccc(Br)c2)C(=O)/C1=C/c1ccc(-c2cc([N+](=O)[O-])ccc2O)o1		inactive
CCc1ccc(Nc2n[n+](-c3ccccc3)c(-c3cc(OC)c(OC)cc3Br)s2)cc1		inactive
CC(C)(C)c1ccc(CC(=O)N2CCC2(C)C(=O)NS(=O)(=O)c2ccccc2)cc1 (stereo not given)		inactive
CC(C)N1CCc2c(sc(NC(=O)c3ccc(S(=O)(=O)N4CCCCC4C)cc3)c2C(N)=O)C1 (stereo not given)		inactive
O=C1CC(c2ccccc2)=C(c2ccccc2)C1		inactive
COc1ccc(C(C#N)N2N=C(C)CC2c2ccccc2)cc1 (stereo not given)		47.8 µM (active)
CCOC(=O)c1cc2c(=O)n3ccccc3nc2n(Cc2ccco2)c1=NC(=O)c1ccc(Br)cc1	inactive [at 12.7 µM]	

SMILES	outcome	Potency
CCOC(=O)C1=C(CSc2nc3ccccc3s2)NC(=O)NC1c1ccc(OC)cc1 (stereo not given)	inactive; activator; fitted 0.12 uM [at 12.7 µM]	
Cn1c(=O)c2c(nc(N3CCOCC3)n2CCSc2ncccn2)n(C)c1=O		0.338 µM (active)
CCOc1ccc(S(=O)(=O)N2CCCCC2)c2ccccc12		inactive
O=C(c1ccco1)N(CCC(c1ccccc1)c1ccco1)Cc1ccco1 (stereo not given)		inactive
CC(C)OC(=O)/C(=C/c1ccc2c(c1)c1ccccc1n2C)NC(=O)c1ccccc1		inactive
C=CCn1c(NC(=O)c2ccccc2Cl)c(C#N)c2nc3ccccc3nc21		3.01 µM (active)
Cc1cccc(N=C2NC(=O)/C(=C/C=C/c3ccco3)S2)c1C		inactive
CC(=O)c1ccc(NC(=O)CSc2nc(Nc3ccccc3)nc(N3CCOCC3)n2)cc1		inactive
CN(C(=O)c1cc(-c2ccccc2)on1)C1CCCCC1		inactive
CCOC(=O)N1CCN(C(=O)CSc2nnc(Cc3ccccc3)o2)CC1		inactive
CCOC(=O)c1ccc(NC(=O)Cn2nc(C)c3nn(-c4ccc(Cl)cc4)c(C)c3c2=O)cc1		inactive
CN1N=C(C(C)(C)C)CC1=O		inactive
Cc1ccc(S(=O)(=O)NC(=O)Cn2nnc(-c3ccccc3)c2COc2ccc3ccccc3c2)cc1		inactive
CCOc1ccccc1NC(=O)COC(=O)c1ccc(S(=O)(=O)N2CCCC2)cc1		inactive
Cc1ccc(C(=O)c2cn(Cc3ccccc3)c3nc(C)ccc3c2=O)cc1		inactive
Cc1ccc(O)c(N=Cc2cc(Cc3ccccc3)cc([N+](=O)[O-])c2O)c1		47.8 µM (active)
O=C(c1ccc([N+](=O)[O-])o1)N1CCN(c2nc3c(Cl)cccc3s2)CC1		inactive
CC/C(=N/NC(=O)c1ccc2c(c1)OCO2)c1ccccc1O		inactive
Cn1nc(-c2ccccn2)nc2c(=O)n(C)c(=O)nc1-2		inactive
COc1ccc(C(=O)c2ccc(OC)c(OC)c2OC)cc1		7.57 µM (active)

target: Rap guanine nucleotide exchange factor 3 (Homo sapiens) (UniProt O95398); test: Counterscreen qHTS for antagonist of cAMP-regulated guanine nucleotide exchange factor 3 (EPAC1) (AID 1645888); conditions: Rap1B-BODIPY-GDP nucleotide exchange, fluorescence; series mostly up to 154 µM;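 further: fluorescence loss as bound BODIPY-GDP is released from Rap1B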
Sequence (O95398 whole entry, looked up): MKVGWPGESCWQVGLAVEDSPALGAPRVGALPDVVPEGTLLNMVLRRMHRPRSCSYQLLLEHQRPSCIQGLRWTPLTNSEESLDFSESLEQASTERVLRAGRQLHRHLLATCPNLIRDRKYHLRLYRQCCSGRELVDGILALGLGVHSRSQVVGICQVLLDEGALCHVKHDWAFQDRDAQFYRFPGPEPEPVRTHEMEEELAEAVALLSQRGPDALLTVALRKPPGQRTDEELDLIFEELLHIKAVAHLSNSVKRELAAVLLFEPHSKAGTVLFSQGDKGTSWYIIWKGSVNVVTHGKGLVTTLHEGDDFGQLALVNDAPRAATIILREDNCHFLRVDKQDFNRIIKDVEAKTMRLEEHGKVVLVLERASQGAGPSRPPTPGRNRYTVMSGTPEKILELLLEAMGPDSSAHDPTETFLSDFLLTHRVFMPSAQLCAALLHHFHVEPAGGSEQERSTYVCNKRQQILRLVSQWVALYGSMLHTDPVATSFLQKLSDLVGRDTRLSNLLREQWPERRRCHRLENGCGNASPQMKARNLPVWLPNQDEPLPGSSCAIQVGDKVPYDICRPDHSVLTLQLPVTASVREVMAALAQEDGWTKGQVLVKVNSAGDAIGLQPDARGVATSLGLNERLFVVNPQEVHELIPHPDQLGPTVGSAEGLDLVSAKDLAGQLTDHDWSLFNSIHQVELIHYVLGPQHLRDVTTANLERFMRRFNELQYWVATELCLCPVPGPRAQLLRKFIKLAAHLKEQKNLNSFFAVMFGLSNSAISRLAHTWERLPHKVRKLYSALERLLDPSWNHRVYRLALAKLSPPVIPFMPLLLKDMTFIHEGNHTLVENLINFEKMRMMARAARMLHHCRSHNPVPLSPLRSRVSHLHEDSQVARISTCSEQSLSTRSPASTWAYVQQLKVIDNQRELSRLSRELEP
Procedure, shortened: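 Measured: fluorescence of BODIPY-GDP bound to Rap1B, which falls as exchange proceeds. Conditions include 50 uM competing GDP, 5 and 30 min reads, and a later cAMP challenge for antagonist detection.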

SMILES	Potency	activity change, negative = inhibition
O=C1CSC2(C(=O)N(Cc3ccccc3F)c3ccccc32)N1c1ccc(F)cc1 (stereo not given)	inactive	
CN(CCC#N)C(=O)COC(=O)c1c2c(nc3ccccc13)/C(=C/c1ccco1)CC2		-6.16% [at 30.8 µM] (inactive)
COc1cc(C=NNc2ccc(S(=O)(=O)Nc3ccccc3C(=O)O)cc2[N+](=O)[O-])ccc1O		-11.1% [at 30.8 µM] (inactive)
COc1cccc2sc(N3CCN(c4nc5ccccc5s4)CC3)nc12		-13.4% [at 30.8 µM] (inactive)
O=C1C(Cl)=C(NC(=O)c2ccccc2)C(=O)C(Cl)=C1NC(=O)c1ccccc1	inactive	
CCOCCCn1c(SCC(=O)Nc2cccc(OC)c2)nc2ccccc2c1=O	inactive	
C#CCOCCOCCOCCNc1nc(N2CCN(C(=O)[C@H](Cc3cc4ccccc4[nH]3)n3cc([C@@H](N)Cc4ccc(O)cc4)nn3)CC2)nc(N2CCN(C(=O)[C@H](Cc3cc4ccccc4[nH]3)n3cc([C@@H](N)CC(C)C)nn3)CC2)n1		-28.3% [at 30.8 µM] (inactive)
CN(C)S(=O)(=O)c1cccc(-c2nn(-c3ccccc3)cc2/C=C2\SC(=S)NC2=O)c1	inactive	
Cc1cc(NS(=O)(=O)c2ccc(NC(=O)Cc3ccc(Cl)c(Cl)c3)cc2)no1	inactive	
CCCCCCOC(=O)C(C#N)c1nc2ccccc2nc1N1CCOCC1 (stereo not given)	inactive	
CC(=O)N1N=C(N)SC1c1ccc(Cl)c(Cl)c1 (stereo not given)		-0.904% [at 30.8 µM] (inactive)
O=C(OCC(=O)N1CCCC1=O)c1cc(Cl)ccc1O	inactive	
CCOC(=O)c1sc(N2C(=O)C(O)=C(C(=O)c3ccco3)C2c2cccc([N+](=O)[O-])c2)nc1C (stereo not given)	inactive	
O=C1NN(c2cccc(Br)c2)C(=O)/C1=C/c1ccc(-c2cc([N+](=O)[O-])ccc2O)o1	inactive	
CCc1ccc(Nc2n[n+](-c3ccccc3)c(-c3cc(OC)c(OC)cc3Br)s2)cc1	inactive	
CC(C)(C)c1ccc(CC(=O)N2CCC2(C)C(=O)NS(=O)(=O)c2ccccc2)cc1 (stereo not given)		-2% [at 30.8 µM] (inactive)
CC(C)N1CCc2c(sc(NC(=O)c3ccc(S(=O)(=O)N4CCCCC4C)cc3)c2C(N)=O)C1 (stereo not given)		3.44% [at 30.8 µM] (inactive)
O=C1CC(c2ccccc2)=C(c2ccccc2)C1		8.98% [at 30.8 µM] (inactive)
COc1ccc(C(C#N)N2N=C(C)CC2c2ccccc2)cc1 (stereo not given)	inactive	
CCOC(=O)c1cc2c(=O)n3ccccc3nc2n(Cc2ccco2)c1=NC(=O)c1ccc(Br)cc1	inactive	

SMILES	Potency	activity change, negative = inhibition
CCOC(=O)C1=C(CSc2nc3ccccc3s2)NC(=O)NC1c1ccc(OC)cc1 (stereo not given)	inactive	
Cn1c(=O)c2c(nc(N3CCOCC3)n2CCSc2ncccn2)n(C)c1=O		-3.24% [at 30.8 µM] (inactive)
CCOc1ccc(S(=O)(=O)N2CCCCC2)c2ccccc12	inactive	
O=C(c1ccco1)N(CCC(c1ccccc1)c1ccco1)Cc1ccco1 (stereo not given)	inactive	
CC(C)OC(=O)/C(=C/c1ccc2c(c1)c1ccccc1n2C)NC(=O)c1ccccc1	inactive	
C=CCn1c(NC(=O)c2ccccc2Cl)c(C#N)c2nc3ccccc3nc21		-7.8% [at 30.8 µM] (inactive)
Cc1cccc(N=C2NC(=O)/C(=C/C=C/c3ccco3)S2)c1C	inactive	
CC(=O)c1ccc(NC(=O)CSc2nc(Nc3ccccc3)nc(N3CCOCC3)n2)cc1	inactive	
CN(C(=O)c1cc(-c2ccccc2)on1)C1CCCCC1		29.1% [at 30.8 µM] (inactive)
CCOC(=O)N1CCN(C(=O)CSc2nnc(Cc3ccccc3)o2)CC1	inactive	
CCOC(=O)c1ccc(NC(=O)Cn2nc(C)c3nn(-c4ccc(Cl)cc4)c(C)c3c2=O)cc1	inactive	
CN1N=C(C(C)(C)C)CC1=O	inactive	
Cc1ccc(S(=O)(=O)NC(=O)Cn2nnc(-c3ccccc3)c2COc2ccc3ccccc3c2)cc1	inactive	
CCOc1ccccc1NC(=O)COC(=O)c1ccc(S(=O)(=O)N2CCCC2)cc1	inactive	
Cc1ccc(C(=O)c2cn(Cc3ccccc3)c3nc(C)ccc3c2=O)cc1	inactive	
Cc1ccc(O)c(N=Cc2cc(Cc3ccccc3)cc([N+](=O)[O-])c2O)c1	inactive	
O=C(c1ccc([N+](=O)[O-])o1)N1CCN(c2nc3c(Cl)cccc3s2)CC1	inactive	
CC/C(=N/NC(=O)c1ccc2c(c1)OCO2)c1ccccc1O	inactive	
Cn1nc(-c2ccccn2)nc2c(=O)n(C)c(=O)nc1-2	inactive	
COc1ccc(C(=O)c2ccc(OC)c(OC)c2OC)cc1	inactive	
